Results taken from PubChem BioAssay AID1159580 (chemical genetic matrix, 2015).
Values joined by “and” are separate entries in the source; they are usually repeats but may differ in a detail not shown here. Equal values may be shown once. The whole screen tested about 5,500 compounds, of which about 2,000 (36%) were called active. Roughly 18% stayed inconclusive and do not appear here. Cut-off read from the data, not from the text of the source: active = normalized growth mostly below about 0.91 (no sharp cut-off); inconclusive = no clear call, values can overlap the other calls; inactive = mostly above about 0.92. This is one part of the list.

Test: chemical genetic growth profiling, strain panel (AID 1159580);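 note: tested at 20 µM; growth read once vehicle control cultures reached saturation at 30 °C; 1 = growth at the plate median or of vehicle wells; lower values mean less growth of the strain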
Details: S. cerevisiae deletion strains, growth OD

Measured: normalized growth

CC(=O)OCC(=O)[C@@]12OC3(CCCC3)O[C@@H]1CC1C3CCC4=CC(=O)C=C[C@]4(C)[C@@]3(F)[C@@H](O)C[C@@]12C (stereo partly specified)
inactive: locus YAL013W, strain DEP1, stronger effect = lower value 1.02 | locus YAL021C, strain ccr4, stronger effect = lower value 1.01 | locus YAL026C, strain drs2, stronger effect = lower value 1.02 | locus YAL030W, strain snc1, stronger effect = lower value 1.02 | locus YBL061C, strain skt5, stronger effect = lower value 1.03 | locus YBR009C, strain hhf1, stronger effect = lower value 1.01 | locus YBR021W, strain FUR4, stronger effect = lower value 1.02 | locus YBR023C, strain chs3, stronger effect = lower value 1.01 | locus YBR171W, strain sec66, stronger effect = lower value 1.02 | locus YBR229C, strain ROT2, stronger effect = lower value 1.02 | locus YBR231C, strain swc5, stronger effect = lower value 1.02 | locus YBR279W, strain paf1, stronger effect = lower value 1.01 | locus YCL011C, strain gbp2, stronger effect = lower value 1.02 | locus YCL016C, strain dcc1, stronger effect = lower value 1.01 | locus YCL029C, strain bik1, stronger effect = lower value 0.985 | locus YCL069W, strain vba3, stronger effect = lower value 1.02 | locus YCR088W, strain abp1, stronger effect = lower value 1.02 | locus YDL005C, strain med2, stronger effect = lower value 1.02 | locus YDL035C, strain GPR1, stronger effect = lower value 1.01 | locus YDL040C, strain nat1, stronger effect = lower value 1.02 | locus YDL074C, strain BRE1, stronger effect = lower value 0.972 | locus YDL101C, strain DUN1, stronger effect = lower value 1.01 | locus YDL134C, strain PPH21, stronger effect = lower value 1.01 | locus YDL185W, strain tfp1, stronger effect = lower value 1 | locus YDL192W, strain arf1, stronger effect = lower value 1 | locus YDR001C, strain nth1, stronger effect = lower value 1.02 | locus YDR069C, strain doa4, stronger effect = lower value 1.01 | locus YDR101C, strain arx1, stronger effect = lower value 0.984 | locus YDR137W, strain rgp1, stronger effect = lower value 1.02 | locus YDR150W, strain NUM1, stronger effect = lower value 1.02 | locus YDR159W, strain sac3, stronger effect = lower value 1.02 | locus YDR162C, strain NBP2, stronger effect = lower value 1.02 | locus YDR195W, strain ref2 1.03 | locus YDR297W, strain sur2, stronger effect = lower value 1.02 | locus YDR318W, strain mcm21, stronger effect = lower value 1 | locus YDR334W, strain swr1, stronger effect = lower value 1.02 | locus YDR335W, strain msn5, stronger effect = lower value 1.01 | locus YDR388W, stronger effect = lower value 1 | locus YDR392W, strain spt3, stronger effect = lower value 1.03 | locus YDR502C, strain sam2, stronger effect = lower value 1.02 | locus YEL003W, strain gim4, stronger effect = lower value 1.02 | locus YEL037C, strain rad23, stronger effect = lower value 1.02 | locus YEL061C, strain CIN8 (second series), stronger effect = lower value 1.03 | locus YEL061C, strain CIN8, stronger effect = lower value 1.01 | locus YER015W, strain faa2, stronger effect = lower value 1.01 | locus YER016W, strain bim1, stronger effect = lower value 1.03 | locus YER110C, stronger effect = lower value 1 | locus YER111C, strain swi4, stronger effect = lower value 1.02 | locus YER155C, strain BEM2 (second series), stronger effect = lower value 1.08 | locus YER155C, strain BEM2, stronger effect = lower value 1.02 | locus YER167W, strain BCK2, stronger effect = lower value 1.02 | locus YFR010W, strain ubp6, stronger effect = lower value 1.02 | locus YGL078C, strain dbp3, stronger effect = lower value 0.987 | locus YGL086W, strain mad1, stronger effect = lower value 1 | locus YGL167C, strain pmr1, stronger effect = lower value 1.03 | locus YGL173C, strain kem1, stronger effect = lower value 1.02 | locus YGL227W, strain vid30, stronger effect = lower value 1.02 | locus YGL240W, strain doc1, stronger effect = lower value 1.03 | locus YGL248W, strain PDE1, stronger effect = lower value 1.01 | locus YGL253W, strain hxk2, stronger effect = lower value 0.963 | locus YGR078C, strain PAC10, stronger effect = lower value 1.01 | locus YGR135W, strain pre9, stronger effect = lower value 0.989 | locus YGR229C, strain SMI1, stronger effect = lower value 1.03 | locus YGR252W, strain gcn5, stronger effect = lower value 1.04 | locus YHR013C, strain ard1, stronger effect = lower value 1.03 | locus YHR027C, strain rpn1, stronger effect = lower value 1.02 | locus YHR030C, strain SLT2, stronger effect = lower value 1.01 and 0.976 | locus YHR079C, strain IRE1 (second series), stronger effect = lower value 0.986 | locus YHR079C, strain IRE1, stronger effect = lower value 0.978 | locus YHR094C, strain hxt1, stronger effect = lower value 0.991 | locus YHR129C, strain ARP1, stronger effect = lower value 1.01 | locus YHR142W, strain chs7, stronger effect = lower value 1 | locus YHR200W, strain rpn10, stronger effect = lower value 0.994 | locus YIL066C, strain RNR3, stronger effect = lower value 1.01 | locus YIL073C, strain SPO22, stronger effect = lower value 0.966 | locus YIL125W, strain kgd1, stronger effect = lower value 1.01 | locus YIR030C, strain dcg1, stronger effect = lower value 0.992 | locus YJL092W, strain hpr5, stronger effect = lower value 1.02 | locus YJL095W, strain BCK1 (second series), stronger effect = lower value 1.02 | locus YJL095W, strain BCK1, stronger effect = lower value 1.01 and 0.989 | locus YJL115W, strain asf1, stronger effect = lower value 1.03 | locus YJL129C, strain trk1, stronger effect = lower value 1.01 | locus YJL134W, strain LCB3, stronger effect = lower value 1.01 | locus YJL154C, strain vps35, stronger effect = lower value 1.02 | locus YJL164C, strain tpk1, stronger effect = lower value 1 | locus YJL166W, strain qcr8, stronger effect = lower value 1.02 | locus YJL168C, strain set2, stronger effect = lower value 1 | locus YJL187C, strain SWE1 (second series), stronger effect = lower value 1.01 | locus YJL187C, strain SWE1, stronger effect = lower value 1.03 | locus YJR043C, strain POL32, stronger effect = lower value 0.988 | locus YJR066W, strain TOR1, stronger effect = lower value 0.968
